The target in test [1] is Fibroblast growth factor receptor 4 (Homo sapiens) (UniProt P22455). The conditions noted are these: at 1 µM.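 Further: reported figure is the averaged percent inhibition of FGFR4, from the GSK PKIS kinase screening panel.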
Test [2] addresses Tyrosine-protein kinase Fgr (Homo sapiens) (UniProt P09769). The conditions noted are these: at 0.1 µM.
Test [3] has the same target. The conditions noted are these: at 1 µM.
For test [4], the target named is Vascular endothelial growth factor receptor 1 (Homo sapiens) (UniProt P17948). The conditions noted are these: at 0.1 µM.
Sequence of Vascular endothelial growth factor receptor 1 (Homo sapiens) (P17948 whole entry): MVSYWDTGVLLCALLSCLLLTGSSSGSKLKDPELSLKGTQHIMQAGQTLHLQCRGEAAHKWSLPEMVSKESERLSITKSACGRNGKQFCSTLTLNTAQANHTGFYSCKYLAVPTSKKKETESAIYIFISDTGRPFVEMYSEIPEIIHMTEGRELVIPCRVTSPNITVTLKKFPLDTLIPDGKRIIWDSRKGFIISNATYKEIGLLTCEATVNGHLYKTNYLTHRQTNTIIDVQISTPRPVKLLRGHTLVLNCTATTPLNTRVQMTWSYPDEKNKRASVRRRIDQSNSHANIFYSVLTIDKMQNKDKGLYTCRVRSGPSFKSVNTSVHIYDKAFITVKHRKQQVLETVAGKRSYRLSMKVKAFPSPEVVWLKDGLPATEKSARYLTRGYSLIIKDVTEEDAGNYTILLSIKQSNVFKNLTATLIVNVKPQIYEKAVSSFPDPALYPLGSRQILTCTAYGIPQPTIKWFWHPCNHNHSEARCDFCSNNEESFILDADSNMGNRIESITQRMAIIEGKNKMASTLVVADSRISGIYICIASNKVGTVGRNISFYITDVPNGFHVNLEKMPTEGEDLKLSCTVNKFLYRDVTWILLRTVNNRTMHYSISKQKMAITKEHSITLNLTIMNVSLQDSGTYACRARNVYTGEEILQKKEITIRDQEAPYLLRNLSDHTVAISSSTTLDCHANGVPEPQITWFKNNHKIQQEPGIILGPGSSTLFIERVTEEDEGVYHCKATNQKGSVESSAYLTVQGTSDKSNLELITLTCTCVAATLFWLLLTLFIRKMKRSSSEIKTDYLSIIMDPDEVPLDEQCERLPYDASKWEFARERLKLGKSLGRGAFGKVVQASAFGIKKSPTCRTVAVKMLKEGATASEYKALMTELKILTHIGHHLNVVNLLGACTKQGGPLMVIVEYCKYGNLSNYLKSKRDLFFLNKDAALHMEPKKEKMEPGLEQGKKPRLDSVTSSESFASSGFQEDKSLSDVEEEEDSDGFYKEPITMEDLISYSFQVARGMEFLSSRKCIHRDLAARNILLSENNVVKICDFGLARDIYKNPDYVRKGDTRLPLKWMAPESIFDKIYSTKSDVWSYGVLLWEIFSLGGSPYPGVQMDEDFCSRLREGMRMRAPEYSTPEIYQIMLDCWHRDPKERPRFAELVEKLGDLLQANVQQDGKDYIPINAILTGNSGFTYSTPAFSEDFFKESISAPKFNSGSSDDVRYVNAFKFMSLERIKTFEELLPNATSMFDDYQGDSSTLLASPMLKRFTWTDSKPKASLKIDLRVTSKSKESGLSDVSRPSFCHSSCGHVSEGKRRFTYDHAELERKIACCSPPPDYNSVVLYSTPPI
For test [5] the target is unchanged. The conditions noted are these: at 1 µM.
Test [6] deals with Receptor-type tyrosine-protein kinase FLT3 (Homo sapiens) (UniProt P36888). The conditions noted are these: at 0.1 µM.
Test [7] shares this target. The conditions noted are these: at 1 µM.
Test [8] deals with T1, Receptor-type tyrosine-protein kinase FLT3 (Homo sapiens), P36888 [D835Y].
T1 sequence (whole entry): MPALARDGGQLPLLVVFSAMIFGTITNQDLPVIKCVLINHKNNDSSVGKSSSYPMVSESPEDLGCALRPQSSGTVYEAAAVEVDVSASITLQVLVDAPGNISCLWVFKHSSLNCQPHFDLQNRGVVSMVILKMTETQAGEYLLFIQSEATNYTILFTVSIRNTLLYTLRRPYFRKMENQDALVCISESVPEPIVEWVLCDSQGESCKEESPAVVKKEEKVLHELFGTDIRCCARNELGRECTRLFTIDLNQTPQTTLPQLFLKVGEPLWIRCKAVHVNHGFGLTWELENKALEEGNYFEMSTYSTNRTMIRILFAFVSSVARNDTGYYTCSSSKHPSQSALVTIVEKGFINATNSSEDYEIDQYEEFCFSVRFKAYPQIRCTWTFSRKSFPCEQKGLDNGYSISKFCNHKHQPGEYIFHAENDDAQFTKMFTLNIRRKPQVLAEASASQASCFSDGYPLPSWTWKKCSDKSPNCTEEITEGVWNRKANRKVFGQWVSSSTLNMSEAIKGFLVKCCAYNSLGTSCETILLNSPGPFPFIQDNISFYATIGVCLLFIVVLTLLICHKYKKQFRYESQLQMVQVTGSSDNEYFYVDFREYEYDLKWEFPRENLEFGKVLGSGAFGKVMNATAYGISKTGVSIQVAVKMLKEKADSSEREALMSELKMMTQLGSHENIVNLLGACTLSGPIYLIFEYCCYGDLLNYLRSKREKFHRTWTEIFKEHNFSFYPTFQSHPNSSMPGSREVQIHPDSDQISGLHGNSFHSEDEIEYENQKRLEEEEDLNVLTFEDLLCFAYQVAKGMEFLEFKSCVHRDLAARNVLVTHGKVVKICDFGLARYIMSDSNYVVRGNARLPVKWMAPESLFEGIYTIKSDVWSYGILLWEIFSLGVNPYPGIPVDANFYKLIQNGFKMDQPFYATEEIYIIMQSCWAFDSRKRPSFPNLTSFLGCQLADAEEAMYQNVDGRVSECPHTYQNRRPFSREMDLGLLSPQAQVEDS
The conditions noted are these: at 0.1 µM.

For test [9], the target named is Non-receptor tyrosine-protein kinase TYK2 (Homo sapiens) (UniProt P29597). The conditions noted are these: at 1 µM.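 Further: values are mean percent inhibition of TYK2 kinase.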
Test [10] has as its target T2, Tyrosine-protein kinase receptor TYRO3 (Homo sapiens) (UniProt Q06418).
T2 sequence (whole entry): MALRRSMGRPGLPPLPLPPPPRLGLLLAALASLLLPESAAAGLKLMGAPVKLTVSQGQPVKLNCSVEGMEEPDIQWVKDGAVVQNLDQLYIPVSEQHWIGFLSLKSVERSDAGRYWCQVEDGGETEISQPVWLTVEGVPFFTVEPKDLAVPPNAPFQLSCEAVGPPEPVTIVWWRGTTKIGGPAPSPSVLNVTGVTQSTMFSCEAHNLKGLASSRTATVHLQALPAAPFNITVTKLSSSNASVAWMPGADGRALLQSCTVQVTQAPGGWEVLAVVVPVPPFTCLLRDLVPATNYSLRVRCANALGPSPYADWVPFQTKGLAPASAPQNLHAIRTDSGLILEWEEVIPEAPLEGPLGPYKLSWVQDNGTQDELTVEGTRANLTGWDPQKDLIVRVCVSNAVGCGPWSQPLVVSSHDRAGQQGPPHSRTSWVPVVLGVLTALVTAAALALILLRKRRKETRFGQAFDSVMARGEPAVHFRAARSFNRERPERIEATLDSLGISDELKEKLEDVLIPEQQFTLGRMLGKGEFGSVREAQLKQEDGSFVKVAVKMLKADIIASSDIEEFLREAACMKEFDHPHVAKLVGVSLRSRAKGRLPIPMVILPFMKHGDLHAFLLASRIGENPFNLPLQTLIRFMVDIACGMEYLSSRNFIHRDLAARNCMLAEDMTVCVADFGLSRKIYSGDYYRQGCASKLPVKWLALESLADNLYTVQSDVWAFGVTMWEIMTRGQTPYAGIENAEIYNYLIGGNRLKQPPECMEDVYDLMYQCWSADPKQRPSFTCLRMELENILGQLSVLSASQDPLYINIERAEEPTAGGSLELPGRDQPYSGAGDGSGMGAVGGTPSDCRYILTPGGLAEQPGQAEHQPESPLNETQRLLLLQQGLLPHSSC
The conditions noted are these: at 0.1 µM.

Test [11] has as its target T2, Tyrosine-protein kinase receptor TYRO3 (Homo sapiens). The conditions noted are these: at 1 µM.
Test [12] concerns the target Tyrosine-protein kinase Yes (Homo sapiens) (UniProt P07947). The conditions noted are these: at 0.1 µM.
Test [13] has the same target. The conditions noted are these: at 1 µM.
Test [14] deals with T3, Tyrosine-protein kinase ZAP-70 (Homo sapiens) (UniProt P43403).
T3 sequence (whole entry): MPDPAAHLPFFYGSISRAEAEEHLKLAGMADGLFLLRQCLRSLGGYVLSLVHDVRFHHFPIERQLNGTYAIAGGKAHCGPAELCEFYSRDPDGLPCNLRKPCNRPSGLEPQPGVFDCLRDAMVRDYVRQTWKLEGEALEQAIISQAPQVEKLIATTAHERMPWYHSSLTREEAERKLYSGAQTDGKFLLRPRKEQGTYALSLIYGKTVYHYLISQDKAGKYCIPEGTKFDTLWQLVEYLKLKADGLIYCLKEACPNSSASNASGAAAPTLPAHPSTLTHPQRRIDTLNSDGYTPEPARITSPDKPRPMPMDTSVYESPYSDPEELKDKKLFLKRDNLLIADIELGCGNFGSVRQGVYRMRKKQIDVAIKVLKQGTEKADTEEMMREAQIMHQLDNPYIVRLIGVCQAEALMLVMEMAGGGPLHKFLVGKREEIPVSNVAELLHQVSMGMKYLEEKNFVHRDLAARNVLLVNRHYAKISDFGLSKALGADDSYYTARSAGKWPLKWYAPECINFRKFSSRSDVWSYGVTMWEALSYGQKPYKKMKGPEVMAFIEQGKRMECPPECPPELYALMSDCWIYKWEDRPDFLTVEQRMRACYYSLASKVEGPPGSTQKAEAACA
The conditions noted are these: at 0.1 µM.

The target of test [15] is T3, Tyrosine-protein kinase ZAP-70 (Homo sapiens). The conditions noted are these: at 1 µM.
In test [16] the target is Serine/threonine-protein kinase B-raf (Homo sapiens) (UniProt P15056). The conditions noted are these: at 0.1 µM.
Sequence of Serine/threonine-protein kinase B-raf (Homo sapiens) (P15056 whole entry): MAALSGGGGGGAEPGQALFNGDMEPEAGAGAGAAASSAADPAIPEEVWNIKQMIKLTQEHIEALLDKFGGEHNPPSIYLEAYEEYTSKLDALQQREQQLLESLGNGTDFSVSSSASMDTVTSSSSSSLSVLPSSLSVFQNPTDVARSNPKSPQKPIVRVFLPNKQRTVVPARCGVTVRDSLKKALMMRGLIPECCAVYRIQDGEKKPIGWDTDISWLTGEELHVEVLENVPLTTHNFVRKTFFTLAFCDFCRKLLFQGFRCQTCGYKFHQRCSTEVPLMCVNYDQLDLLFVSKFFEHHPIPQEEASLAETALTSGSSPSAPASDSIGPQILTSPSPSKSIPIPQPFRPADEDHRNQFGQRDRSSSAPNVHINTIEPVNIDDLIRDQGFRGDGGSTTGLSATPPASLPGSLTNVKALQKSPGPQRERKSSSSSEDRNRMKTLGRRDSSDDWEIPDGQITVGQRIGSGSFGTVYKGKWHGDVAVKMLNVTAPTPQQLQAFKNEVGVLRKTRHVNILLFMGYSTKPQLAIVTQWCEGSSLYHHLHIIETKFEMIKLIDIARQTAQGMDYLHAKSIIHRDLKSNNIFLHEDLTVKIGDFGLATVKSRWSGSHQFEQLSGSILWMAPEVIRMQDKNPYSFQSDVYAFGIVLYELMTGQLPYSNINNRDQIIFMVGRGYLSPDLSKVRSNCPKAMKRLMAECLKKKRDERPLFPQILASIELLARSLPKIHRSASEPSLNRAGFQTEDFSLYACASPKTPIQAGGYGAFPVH
Test [17] shares this target. The conditions noted are these: at 1 µM.
For test [18], the system named is Serine/threonine-protein kinase B-raf (Homo sapiens), P15056 [V600E]. The conditions noted are these: at 0.1 µM.
Sequence of Serine/threonine-protein kinase B-raf (Homo sapiens), P15056 [V600E] (P15056 whole entry V600E): as the sequence (P15056 whole entry) above, with V600E counted along it
For test [19] the test system is unchanged. The conditions noted are these: at 1 µM.
The target in test [20] is RAF proto-oncogene serine/threonine-protein kinase (Homo sapiens) (UniProt P04049). The conditions noted are these: at 0.1 µM.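 Further: values are mean CRAF kinase inhibition from profiling of the GSK Published Kinase Inhibitor Set.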
Sequence of RAF proto-oncogene serine/threonine-protein kinase (Homo sapiens) (P04049 whole entry): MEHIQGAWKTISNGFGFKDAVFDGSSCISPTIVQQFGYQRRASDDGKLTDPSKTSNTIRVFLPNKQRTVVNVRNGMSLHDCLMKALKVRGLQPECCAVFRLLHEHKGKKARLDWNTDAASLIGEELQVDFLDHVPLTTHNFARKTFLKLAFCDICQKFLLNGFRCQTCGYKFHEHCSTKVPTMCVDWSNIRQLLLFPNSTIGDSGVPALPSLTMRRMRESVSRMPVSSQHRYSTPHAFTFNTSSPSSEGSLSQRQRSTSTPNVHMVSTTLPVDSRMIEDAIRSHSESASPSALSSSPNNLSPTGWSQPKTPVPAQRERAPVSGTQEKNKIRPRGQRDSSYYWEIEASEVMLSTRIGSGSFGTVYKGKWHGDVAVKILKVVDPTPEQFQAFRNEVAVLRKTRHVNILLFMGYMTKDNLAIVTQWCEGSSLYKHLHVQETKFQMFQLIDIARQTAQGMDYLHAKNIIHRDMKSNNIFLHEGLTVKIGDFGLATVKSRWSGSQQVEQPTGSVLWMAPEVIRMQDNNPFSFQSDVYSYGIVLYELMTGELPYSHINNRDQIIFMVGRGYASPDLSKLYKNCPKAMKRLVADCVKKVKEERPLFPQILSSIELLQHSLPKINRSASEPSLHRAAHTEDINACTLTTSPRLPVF

A word on the inhibition: it is the change of the read-out against control, counted positive when it falls.

Sequence of Tyrosine-protein kinase Fgr (Homo sapiens) (P09769 2-529 limits assumed): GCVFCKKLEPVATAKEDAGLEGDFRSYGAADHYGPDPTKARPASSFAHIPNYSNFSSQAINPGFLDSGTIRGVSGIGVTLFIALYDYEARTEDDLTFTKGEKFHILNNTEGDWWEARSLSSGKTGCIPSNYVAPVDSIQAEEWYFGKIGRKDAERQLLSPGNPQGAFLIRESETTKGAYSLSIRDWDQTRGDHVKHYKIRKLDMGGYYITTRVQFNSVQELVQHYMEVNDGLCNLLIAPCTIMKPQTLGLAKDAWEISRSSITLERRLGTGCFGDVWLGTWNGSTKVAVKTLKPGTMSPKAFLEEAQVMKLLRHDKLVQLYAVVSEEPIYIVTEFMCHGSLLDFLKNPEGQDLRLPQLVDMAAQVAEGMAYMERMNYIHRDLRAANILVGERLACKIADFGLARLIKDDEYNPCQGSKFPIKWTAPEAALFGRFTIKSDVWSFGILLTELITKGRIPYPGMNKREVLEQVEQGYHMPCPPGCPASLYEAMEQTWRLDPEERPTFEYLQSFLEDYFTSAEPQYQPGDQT
Sequence of Fibroblast growth factor receptor 4 (Homo sapiens) (P22455 22-802 limits assumed): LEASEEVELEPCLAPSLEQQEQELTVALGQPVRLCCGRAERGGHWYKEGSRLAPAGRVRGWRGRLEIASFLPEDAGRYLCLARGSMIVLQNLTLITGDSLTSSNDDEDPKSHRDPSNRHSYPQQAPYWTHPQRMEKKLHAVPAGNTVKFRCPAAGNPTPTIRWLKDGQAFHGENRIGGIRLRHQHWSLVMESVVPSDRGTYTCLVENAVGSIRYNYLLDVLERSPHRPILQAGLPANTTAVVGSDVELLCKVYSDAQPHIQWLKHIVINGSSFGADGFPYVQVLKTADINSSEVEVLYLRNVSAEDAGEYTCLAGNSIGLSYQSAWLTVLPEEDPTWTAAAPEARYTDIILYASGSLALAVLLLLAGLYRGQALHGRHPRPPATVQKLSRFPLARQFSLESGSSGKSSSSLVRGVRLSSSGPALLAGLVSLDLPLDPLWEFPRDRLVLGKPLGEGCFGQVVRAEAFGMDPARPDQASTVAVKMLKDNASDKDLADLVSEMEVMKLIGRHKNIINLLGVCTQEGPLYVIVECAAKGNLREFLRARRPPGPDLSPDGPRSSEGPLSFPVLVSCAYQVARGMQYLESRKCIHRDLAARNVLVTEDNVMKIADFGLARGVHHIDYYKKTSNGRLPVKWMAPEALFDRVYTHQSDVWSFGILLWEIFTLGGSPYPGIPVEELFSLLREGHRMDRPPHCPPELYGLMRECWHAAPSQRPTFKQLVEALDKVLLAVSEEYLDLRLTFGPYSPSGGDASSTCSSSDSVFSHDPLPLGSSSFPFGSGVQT
Sequence of Tyrosine-protein kinase Yes (Homo sapiens) (P07947 2-543 limits assumed): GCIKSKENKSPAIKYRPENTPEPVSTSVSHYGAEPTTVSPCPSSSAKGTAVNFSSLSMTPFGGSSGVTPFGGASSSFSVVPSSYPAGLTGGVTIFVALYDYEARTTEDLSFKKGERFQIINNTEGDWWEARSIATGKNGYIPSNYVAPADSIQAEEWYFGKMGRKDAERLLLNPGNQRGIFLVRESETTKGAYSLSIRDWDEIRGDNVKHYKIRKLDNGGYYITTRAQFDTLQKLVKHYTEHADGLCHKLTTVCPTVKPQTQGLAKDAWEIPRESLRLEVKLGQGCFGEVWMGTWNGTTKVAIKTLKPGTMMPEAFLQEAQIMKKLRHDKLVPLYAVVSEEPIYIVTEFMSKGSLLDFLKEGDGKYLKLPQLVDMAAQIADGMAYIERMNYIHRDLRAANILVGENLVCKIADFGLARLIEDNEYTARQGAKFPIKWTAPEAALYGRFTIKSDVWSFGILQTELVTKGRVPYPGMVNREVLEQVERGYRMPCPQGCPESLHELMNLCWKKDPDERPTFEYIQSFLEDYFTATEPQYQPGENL

For the compound `CCN(CC)S(=O)(=O)c1ccc(OC)c(Nc2ncc(-c3ccccc3)o2)c1`, the inhibition in test [1] came out at 3.57%; in test [2], 10.4%; in [3] it was 38.8%; in [4], 7.45%; in test [5], 30.6%; in test [6] it was 10.2%. Further, the inhibition turned out to be 53.4% in test [7]; 17.9% in [8]; 0.12% in [9]; 8.1% in test [10]; 45.8% in [11]; 24.2% in test [12]. The inhibition in test [13] was 58.6%; in [14], 2.08%; in test [15], -0.02%; in [16] it was 0.42%; in test [17], 0.29%; in test [18], -0.35%. For the same compound, the inhibition was 0.01% in [19] and 0.35% in [20].
`Nc1nc(-c2cccc(Cl)c2)c(-c2ccc3ncccc3n2)s1`: the inhibition in test [1] stood at 2.06%; in [2], 4.53%; in [3] it was 4.6%; in [4], 0.88%; in test [5] it was 3.45%; in [6], 2.09%. The inhibition in test [7] is 2%; in test [8], -4.43%; in [9], -0.72%; in test [10], 3.62%; in [11] it was 5.98%; in test [12], 4.06%. In addition, the inhibition came out at 18.4% in test [13]; 4.31% in test [14]; 3.94% in [15]; 7.17% in test [16]; 9.65% in test [17]; 7.28% in [18]. For the same compound, the results for the inhibition in test [19] and in test [20] were 8.63% and -1.17%, respectively.
For the compound `c1cc(-c2cnn3nc(N4CCOCC4)ccc23)nc(NC2CC2)n1`, the inhibition is 1.73% in test [1]; 3.22% in test [2]; 8.79% in test [3]; 3.82% in test [4]; 8.82% in [5]; 4.34% in test [6]. The inhibition in [7] was 17.2%; in test [8], 7.24%; in test [9], -4.59%; in [10] it was -0.77%; in test [11], 2.97%; in test [12] it was 0.8%. The inhibition was 0.73% in test [13]; -5.37% in test [14]; -0.37% in test [15]; 6.23% in test [16]; 11.5% in [17]; 3.6% in test [18]. In addition, the results for the inhibition in [19] and in test [20] were 9.04% and 1.78%, respectively.
Turning to `COc1ccc(-c2cc3c(N)ncnc3o2)cc1`, the inhibition in [1] is -1.73%; in test [2], 1.49%; in test [3], 7.14%; in [4] it was -0.2%; in test [5] it was 0.12%; in [6] it was -0.73%. The inhibition in [7] was -0.84%; in [8] it was -4.44%; in test [9], 3.74%; in test [10], -0.51%; in test [11], 2.56%; in [12], 0.83%. Also, the inhibition was 6.69% in test [13]; -2.99% in test [14]; -0.14% in test [15]; -1.18% in test [16]; -0.19% in test [17]; -0.23% in [18]. The inhibition stood at 1.67% in test [19] and 1.23% in test [20].
On to `CNC(=O)c1cc(-c2ccc(F)cc2)cc(-c2ccc(S(=O)(=O)N3CCCC3)cc2)c1N`, for which the inhibition in [1] was 0.22%; in test [2], 0.33%; in test [3] it was 2.93%; in [4], 2.17%; in test [5], -0.47%; in test [6] it was 3.03%. Moreover, the inhibition in test [7] was 1.85%; in test [8], -1.38%; in test [9], -1.28%; in [10], 1.59%; in test [11], 1.73%; in test [12], 2.18%. Further, the inhibition in [13] was 3.44%; in test [14] it was -0.4%; in test [15], -0.59%; in test [16] it was 3.72%; in test [17], 3.4%; in test [18], 3.04%. For the same compound, the figures for the inhibition in test [19] and in test [20] were 3.6% and 0.46%, respectively.
As to `Cc1ccc(O)cc1Nc1ccnc2cc(-c3ccccn3)ccc12`, the inhibition in test [1] came to 30.8%; in [2] it was 52.2%; in test [3], 82.7%; in [4] it was 82.1%; in test [5], 95.7%; in test [6], 3.74%. For the same compound, the inhibition in [7] is 4.17%; in test [8], 1.48%; in test [9], -4%; in [10] it was 4.12%; in test [11], 13.9%; in test [12] it was 58.2%. In addition, the inhibition came out at 90.7% in test [13]; 0.52% in test [14]; 4.03% in [15]; 9.05% in test [16]; 12.1% in test [17]; 8.35% in [18]. The inhibition in test [19] is 9.49%; in test [20], -1.1%.

The values are drawn from ChEMBL document CHEMBL1961873, “Compounds: GSK PKIS; Assays: Nanosyn kinase panel” (2012).
